Source: PubChem
TROY signal inh = inhibitors of TROY-dependent NF-kB signaling; Q293 LMP1-TROYcd NF-kB luciferase reporter, 4 h; inhibition, % at 10 µM; 360,000 tested, 0.98% active; AID 1347056;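 active means compounds whose plate-normalised and pattern-corrected inhibition of the luciferase reporter signal at the single screening dose is 50% or more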
KKLEB tox = counter-screen for CF NF-kB inhibitors: cytotoxicity. KKLEB CF airway cells viability, ATPlite luminescence, overnight; active compounds read low; cells stimulated with P. aeruginosa culture filtrate. activity change (cytotoxicity), % at 5 µM. 360,000 tested, 0.36% active. AID 602141;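 active means corrected activity change at or below -50% at 5 µM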
HIF-2a inh = HIF-2a inhibition. 360,000 tested, 0.72% active. 786-0 RCC cells HIF-2a reporter, luciferase luminescence, overnight. inhibition, % at 18.8 µM. AID 624352;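 active means inhibition of the luminescence signal of 40% or more relative to plate controls, in a single-dose primary screen at 18.75 µM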
CF NFkB block = inhibitors of cystic fibrosis induced NF-kB; 360,000 tested, 0.86% active; AID 588850; inhibition, % at 5 µM; KKLEB NF-kB-GFP reporter, PAF-induced, GFP fluorescence overnight;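 active means at least 50% inhibition at 5 µM, scaled per plate between neutral and stimulator controls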;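 further: PAF is a Pseudomonas aeruginosa culture filtrate used as stimulus; plate controls were PAF-stimulated DMSO wells for no effect and unstimulated DMSO wells for full effect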
TWEAK Fn14 block = TWEAK-Fn14 signaling inhibition; TWEAK-stimulated Fn14 reporter cells, luciferase luminescence, 8 h; inhibition, % at 10 µM; 360,000 tested, 2% active; AID 1159606; in the data active means inhibition above about 50%
Peg3 prom inh = Peg3 promoter activity inhibition; HeLa PEG-Prom luciferase reporter, luminescence, overnight; inhibition, % at 20 µM; 360,000 tested, 1.7% active; AID 588405;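 active means inhibition of at least 50% at 20 µM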
An asterisk follows results filed as active; nt = no result shown. Rows were chosen to be rich in hits. Some 3.9% of all compounds tested hit in one or more screens of this group.

SMILES | TROY signal inh | KKLEB tox | HIF-2a inh | CF NFkB block | TWEAK Fn14 block | Peg3 prom inh
COC(=O)c1cc(CSc2nc3ccc(C)cc3[nH]2)oc1C | nt | 1 | -54 | 6 | 92* | -63
Cc1ccc(C(C)C)c(OCC(=O)NC(=S)Nc2ccccc2N2CCOCC2)c1 | 9 | -8 | 10 | 45 | -2 | 13
CCOC(=O)c1c2c(n(Cc3ccccc3)c1C)C(=O)C(=O)c1ccccc1-2 | 65* | -75* | 89* | 61* | 104* | 93*
Cc1cccc(C(=O)OCC(=O)NCc2cccs2)c1 | -29 | 5 | 4 | -4 | 2 | -12
O=c1c2ccccc2oc2cc(C#Cc3ccccn3)ccc12 | 14 | 22 | -264 | -47 | 65* | -202
O=C1/C(=N\O)Cc2ccccc21 | -5 | 7 | 0 | 5 | -7 | -9
O=C(Nc1ccc(S(=O)(=O)N2CCOCC2)cc1)c1cc(-c2ccccc2O)n[nH]1 | 27 | 11 | 17 | -28 | 3 | 47
COC(=O)c1cccc(N2C(=O)C(Cl)=C(N3CCOCC3)C2=O)c1 | -32 | -3 | -3 | -12 | 3 | 5
CS(=O)(=O)N1N=C(c2cccs2)CC1c1ccccc1O (configuration not stated) | -22 | -1 | 16 | 2 | 3 | 7
O=C1C=C(C2CCCCC2)C(=O)c2ccccc21 | -2 | 18 | 1 | 71* | 38 | 12
CCNc1nc(NCC)n2c(SC(C(=O)Nc3cc(Cl)cc(Cl)c3)c3ccccc3)nnc2n1 (configuration not stated) | 47 | -30 | 20 | 35 | 67* | 76*
CCN(CC)S(=O)(=O)c1ccc(N2CCOCC2)c(NC(=O)c2cc(-c3ccccn3)nc3ccccc23)c1 | 21 | -89* | -5 | 97* | 29 | 62*
C=CC[C@H](CC(=O)N(CCO)Cc1ccccc1)C(=O)NC[C@H](OC(=O)[C@@H](CC=C)Cc1ccc(F)cc1)c1ccccc1 | 43 | -5 | -3 | 28 | 37 | 60*
Cc1ccc(NC(=O)CN(C)CC(=O)Nc2cccc(F)c2)cc1S(=O)(=O)N1CCCCCC1 | 50* | -14 | 15 | -11 | 50* | 59*
COc1cccc2cc(-c3nnc(-c4ccccc4)o3)c(=O)oc12 | 70* | -5 | -80 | -12 | 73* | -23
CCOc1ccc(N2C(=O)CC(NCC3CCCO3)C2=O)cc1 (configuration not stated) | 3 | 6 | 7 | -6 | 5 | -16
CCOC(=O)C1=C(CC)Nc2ccccc2N=C1NC(=O)CCNC(C)=O | -4 | -3 | 12 | 16 | 0 | 3
Cc1ccc(NC(=O)c2ccc(N/N=C/c3cccc(O)c3)c([N+](=O)[O-])c2)cc1 | -32 | -17 | -12 | 20 | -75 | 67*
COC(=O)C(Sc1ccc(Cl)cc1)C1SC(=S)N(Cc2ccccc2)C1=O (configuration not stated) | -10 | -11 | -6 | 58* | 14 | 10
Cc1c(C(=O)NCc2ccc(C(C)C)cc2)sc(=O)n1Cc1ccc(S(=O)(=O)N(C)C)cc1 | 25 | -11 | -4 | 14 | 64* | 11
CC(C)C[C@H]1CN([C@@H](Cc2ccc(O)cc2)CN2CCC[C@@H]2CN2C(=S)NC[C@@H]2Cc2ccccc2)C(=S)N1CCc1ccccc1 | 16 | -24 | -15 | 9 | 14 | 19
NC(=O)N=Nc1c2[nH]c3ccccc3nc-2c2ccccc12 | -75 | 6 | 23 | -156 | 2 | 72*
O=C(CCCc1nc(-c2ccccc2)no1)N1CCOCC1 | -20 | 11 | -19 | 17 | 0 | -3
Cc1cc2ncc(-c3ccc(Cl)cc3)cn2n1 | -53 | -3 | -231 | -1 | -6 | -229
O=C(CN(C(=O)c1ccc(Cl)cc1)C1CCCCC1)Nc1ccc(Cl)c([N+](=O)[O-])c1 | 35 | -7 | -3 | 30 | 51* | 24
SMILES | TROY signal inh | KKLEB tox | HIF-2a inh | CF NFkB block | TWEAK Fn14 block | Peg3 prom inh
COc1ccc(Nc2nnc(SCC(=O)/C=C3/N(C)c4ccccc4C3(C)C)s2)cc1 | 37 | 5 | -10 | -9 | 71* | 6
C=CCN1C(=O)/C(=C\c2cc(Br)c(OCc3ccccn3)c(OC)c2)SC1=S | -8 | -39 | 14 | 50* | 6 | 3
CCN1CCN(c2sc(S(C)(=O)=O)nc2S(=O)(=O)c2ccc(C)cc2)CC1 | 6 | -15 | 11 | 27 | 13 | 18
O=C(Nc1cccc(Cl)c1N1CCOCC1)c1cc([N+](=O)[O-])ccc1N1CCOCC1 | 21 | -2 | 6 | -18 | -12 | 27
Cc1ccccc1C(=O)N1CCN(c2ccc([N+](=O)[O-])c(NCc3cccnc3)c2)CC1 | 8 | 9 | 19 | -18 | 2 | 46
N#C/C(=N\Nc1ccc(Cl)cc1)C(N)=S | 64* | -39 | -161 | 61* | 60* | -31
O=C(Cc1csc(Nc2nc(=S)[nH]c3ccccc23)n1)N1CCN(c2cccc(C(F)(F)F)c2)CC1 | 19 | -15 | 19 | 12 | 17 | 80*
Cc1ccc(-c2nnc(-c3ccccc3Br)o2)cc1 | 7 | -32 | -120 | 5 | 57* | -211
CC(=O)/C(C(=N)N1CCN(c2cccc(Cl)c2)CC1)=C(\C)O | 57* | -1 | -3 | 11 | 75* | 0
OCCN(CCO)c1ccc2ccccc2c1 | 16 | -6 | -2 | -8 | 20 | -10
CCN(CC)C(=S)SCC(=O)c1ccccc1 | -38 | 11 | -181 | 1 | -4 | -230
Cc1ccccc1CC(=O)NC1CCCCCC1 | -21 | -3 | -3 | -6 | 87* | -6
CCc1cc(C(=O)c2ccc(C)cc2)c(NC(=O)CCl)s1 | 21 | -15 | -55 | 30 | -21 | 24
N/C(=N\OC(=O)c1ccc(Cl)c(Cl)c1)c1ccccn1 | 39 | -15 | -111 | 1 | 80* | 47
CCN1CCN(CCNC(=O)c2ccc3nc(-c4cccc(C)c4)c(-c4cccc(C)c4)nc3c2)CC1 | -61 | 4 | 2 | 12 | -24 | 91*
O=C(Nc1nc2ccccc2[nH]1)c1ccc([N+](=O)[O-])cc1 | -35 | -29 | -294 | -8 | 35 | -221
COCC(C)n1c(C)cc(C(=O)CSc2nc3ccccc3c(=O)[nH]2)c1C (configuration not stated) | 7 | -2 | -57 | -20 | 35 | -81
CCOC(=O)C1CCN(CC(=O)Nc2c(C(=O)OC)[nH]c3ccc(Cl)cc23)CC1 | 48 | -4 | 7 | 3 | 64* | 38
O=C(CCl)N1CCN(S(=O)(=O)c2ccc3ccccc3c2)CC1 | -10 | -19 | 31 | -20 | -26 | 110*
CC(Nc1nc(-c2ccc(F)cc2)cs1)c1nc2cc(Cl)c(Cl)cc2n1CCOCCO (configuration not stated) | 17 | -8 | 3 | 14 | 51* | -14
CCSCc1nnc(SCC(=O)c2ccc(OC)cc2)n1C | nt | 4 | -4 | 4 | 84* | -8
